Data: PubChem BioAssay (NCATS)
Several values for one entry are separate records, joined by “and”; a condition that tells them apart may be missing. Equal values may be shown once. Activity calls are given as the source filed them. A call without a number means that no potency is given here. Calls come from the whole dose curve; as a rule, active = well fitted curve in the direction sought with a large enough effect in the signal ratio, with a control signal flat (not every such curve was filed as active); inconclusive = small, poorly fitted or top-dose-only effect, or effect the other way, or a change in a side signal; inactive = no such curve, though single readings can be large or run the other way; the % refers to the signal ratio. Numbered stars: 1 amine (or outer) side, 2 acyl side, 3 side chain; on linkers, the order of the positions; unused ones are H or OH. Bridge positions count the residues as written; N and C are the ends. Square brackets hold non-standard residues; d marks the D form. Peptide text beside a SMILES is read from it. I, II: the chains in the order shown. Actinocin(9to1) = Cc1c2oc3c(C)ccc(C(=O)[*:1])c3nc-2c(C(=O)[*:2])c(N)c1=O; NMeV = CN[C@H](C(=O)O)C(C)C; Sar = CNCC(=O)O

Molecular target: Estrogen receptor (Homo sapiens) (UniProt P03372)
Sequence (P03372 whole entry, looked up): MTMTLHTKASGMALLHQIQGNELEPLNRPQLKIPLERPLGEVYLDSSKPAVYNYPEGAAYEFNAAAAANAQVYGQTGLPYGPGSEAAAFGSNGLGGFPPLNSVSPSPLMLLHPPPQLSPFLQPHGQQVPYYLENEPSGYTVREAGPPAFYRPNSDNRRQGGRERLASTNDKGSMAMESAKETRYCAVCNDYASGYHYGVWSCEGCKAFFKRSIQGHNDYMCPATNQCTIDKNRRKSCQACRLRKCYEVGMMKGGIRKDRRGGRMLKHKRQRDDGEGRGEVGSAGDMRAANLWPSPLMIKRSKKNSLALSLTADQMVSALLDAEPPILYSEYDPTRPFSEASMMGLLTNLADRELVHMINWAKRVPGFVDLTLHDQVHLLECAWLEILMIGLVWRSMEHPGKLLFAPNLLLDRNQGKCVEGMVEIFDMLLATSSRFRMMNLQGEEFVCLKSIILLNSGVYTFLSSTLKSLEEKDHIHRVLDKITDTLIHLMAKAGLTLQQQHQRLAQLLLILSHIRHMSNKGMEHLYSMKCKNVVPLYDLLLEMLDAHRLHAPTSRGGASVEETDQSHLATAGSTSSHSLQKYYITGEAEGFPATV
Test: qHTS assay for small molecule antagonists of estrogen receptor alpha signaling (AID 588513)
Settings: ER-alpha-UAS-bla HEK293, beta-lactamase ratio, antagonist mode; series mostly up to 76.9 µM
Source text: NIH Chemical Genomics Center [NCGC]
U.S. Environmental Protection Agency [EPA]
National Institutes of Environmental Health Sciences [NIEHS]
National Toxicology Program [NTP]
Estrogen receptor alpha (ER-alpha) is an important member of nuclear hormone receptors. ER-alpha plays important role in breast cancer as well as in other women's health issues. The majority of breast cancers is estrogen receptor (ER) positive and depends on estrogen for growth. There is also growing concern for some of environmental chemicals which may contribute the increasing the incidence of breast cancer. Therefore, it is important to understand the effect of environmental chemicals in ER-alpha signaling pathway.
NCGC Assay Protocol Summary
Using a beta-lactamase reporter-gene under control of the ER response element, a cell-based assay [ER-alpha-UAS-bla GripTiteTM cell-Based Assay from Invitrogen] was used to measure ER-alpha signaling pathway in antagonist mode. ER-alpha-UAS-bla-GripTite HEK 293 cells were used with assay medium containing 2% charcoal/dextran treated FBS, 0.1 mM NEAA and 1 mM sodium pyruvate. Cells were cultured in this assay medium overnight in the flasks before the assay. The assay was performed in clear bottom black Greiner 1536-well plates. 17-beta-estradiol was used as a positive control in the screen. Library compounds were measured for their ability to inhibit the reporter gene activity. Compounds were screened in a titration series in 1536-well format. […] Data was normalized relative to 17-beta-estradiol control (0.5nM, 100%), and DMSO only wells (basal, 0%). Concentration-response titration points for each compound were fitted to the Hill equation yielding concentrations of half-maximal inhibition (IC50) and maximal response (efficacy) values.
qHTS protocol for ER-alpha beta-lactamase assay in antagonist mode
[Step] [Parameter] [Value] [Description]
1. Reagent; 5 uL; 5000 cells/well
2. Incubation; 37 C for 4 hrs
- Dose response, Start 38uM, 1:2 dilutions with duplicates
- Two columns with 38 and 19uM (final) concentration.
5. Agonist (Stimulator); 1uL; 17-beta-estradiol at 0.5nM (final) concentration
6. Incubation; 37 C for 18 hrs
7. Detection reagent; 1 uL of CCF4-dye
8. Incubation; RT for 2 hrs
9. Detection; Fluorescence; Envision plate reader or Acumen plate reader

Compound	Potency
C=CCc1ccc(O)c(OC)c1	inactive
Cc1c2oc3c(C)ccc(C(=O)N[C@@H]4C(=O)N[C@H](C(C)C)C(=O)N5CCC[C@H]5C(=O)N(C)CC(=O)N(C)[C@@H](C(C)C)C(=O)O[C@@H]4C)c3nc-2c(C(=O)N[C@@H]2C(=O)N[C@H](C(C)C)C(=O)N3CCC[C@H]3C(=O)N(C)CC(=O)N(C)[C@@H](C(C)C)C(=O)O[C@@H]2C)c(N)c1=O (I: T[dV]P[Sar][NMeV] / II: T[dV]P[Sar][NMeV]; ester I:1-I:C, II:1-II:C; linker I:N-II:N via Actinocin(9to1))	35.5 nM [inconclusive] (active) and 35.5 nM [inhibitor] (active)
CC(=O)O[C@]1(C(C)=O)CC[C@H]2[C@@H]3C[C@H](C)C4=CC(=O)CC[C@]4(C)[C@H]3CC[C@@]21C	inactive
Oc1c(Cl)cc(Cl)cc1Sc1cc(Cl)cc(Cl)c1O	39.8 µM [inconclusive] (active)
CC(O)C(=O)O (configuration not stated)	inactive
Nc1ccc(C(=O)O)cc1	inactive
C=C(CC)C(=O)c1ccc(OCC(=O)O)c(Cl)c1Cl	inactive
O=c1ccc2ccccc2o1	inactive
COc1cccc2c1C(=O)c1c(O)c3c(c(O)c1C2=O)C[C@@](O)(C(=O)CO)C[C@@H]3O[C@H]1C[C@H](N)[C@H](O)[C@H](C)O1	5.01 µM [inconclusive] (active) and 7.94 µM [inhibitor] (active)
O=C(O)CCCCC(=O)O	inactive
CC(C)(C)CC(C)(C)c1ccc(OCCOCC[N+](C)(C)Cc2ccccc2)cc1	44.7 µM [inconclusive] (active)
Cc1cc(=O)n(-c2ccccc2)n1C	inactive
